Results as given in PubChem BioAssay (EPA / NIEHS).
More than one record can exist for a structure, and the calls need not agree. Active and inactive are the calls of the source. Rule for the calls: active = hit-call score of the fitted dose curve at least 0.9, where 1 is the maximum; inactive = score below 0.9.

Assay: ATG_CRE_CIS: Attagene CIS-FACTORIAL HepG2 Assay for human cAMP Responsive Element (CRE) binding protein 3 (AID 2282926)
Details: HepG2 CRE cis-reporter, Attagene multiplexed mRNA; actives raise or lower the signal
Outline: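 Readout: fluorescently labelled reporter transcripts resolved by capillary electrophoresis after RT-PCR, taken 24 h post-dosing in transfected HepG2. Endogenous transcription factor activity drives each cis-element reporter; gain or loss of signal fitted relative to DMSO control.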

Row | SMILES | outcome | AC50
1 | COc1ccc(C#N)cc1 | inactive | 
2 | Cc1cc(Cc2cc(C)cc(C(C)(C)C)c2O)c(O)c(C(C)(C)C)c1 |  | 23.7 µM (active)
3 | CC(C)(C)C1CCCCC1O (configuration not stated) | inactive | 
4 | O=C1c2ccc(O)c(O)c2C(=O)c2c(O)ccc(O)c21 | inactive | 
5 | C=CC(=O)OCCN(CC)CC |  | 26.9 µM (active)
6 | CCCC=O | inactive | 
7 | NC(=NCCCCCCN=C(N)/N=C(\N)Nc1ccc(Cl)cc1)/N=C(\N)Nc1ccc(Cl)cc1 | inactive | 24 µM (active)
8 | C=CC(C)(CCC=C(C)C)OC(C)=O (configuration not stated) | inactive | 
9 | CCOC(=O)CN[C@@H](C(=O)N1CC[C@H]1C(=O)NCc1ccc(/C(N)=N/O)cc1)C1CCCCC1 | inactive | 
10 | C=C(c1ccc(C(=O)O)cc1)c1cc2c(cc1C)C(C)(C)CCC2(C)C | inactive | 31.9 µM (active)
11 | Cc1cccc2c1ccc1ccccc12 | inactive | 
12 | O=C(NO)c1ccccc1 | inactive | 8.57 µM (active)
13 | OCC1CCC(CO)CC1 (configuration not stated) | inactive | 
14 | Oc1cccc2c(O)cccc12 | inactive | 
15 | CCCCCCCCCCCC[N+](C)(C)Cc1ccccc1 | inactive | 19.5 µM (active)
16 | CCc1cccc(CC)c1N(COC)C(=O)CS(=O)(=O)O | inactive | 
17 | COC(O)c1ccccc1 (configuration not stated) | inactive | 
18 | CC1CCC(CO)CC1 (configuration not stated) | inactive | 
19 | C=CC(=O)OCC(CO)(COCC(COC(=O)C=C)(COC(=O)C=C)COC(=O)C=C)COC(=O)C=C | inactive | 
20 | CC1CNCC(C)O1 (configuration not stated) | inactive | 
21 | O=C(O)c1cccc(C(=O)O)n1 | inactive | 
22 | Cc1ccc2ccc3ccc(C)cc3c2c1 | inactive | 
23 | O=C1OC(=O)C(F)(F)C1(F)F | inactive | 
